According to PubChem BioAssay:
Active and inactive are the calls of the source. Unless noted, no rule for the calls is given here.

Assays:
[1] = resazurin metabolic signal in HepG2 cells – cell-based, resazurin fluorescence, 24 h, PK04 Diversity Set, profiling panel (AID 1172); conditions: HepG2 viability, higher = more signal
[2] = budding yeast growth changes without added modifier – OD600, strain BY4716, 24 h, basal condition, primary screen (AID 1173); conditions: S. cerevisiae BY4716 growth, OD600, 24 h; higher = more signal, called active from +8 up or from −8 down
[3] = viability profiling in MM1S myeloma cells – cell-based, resazurin fluorescence, basal, 24 h, PK04 Diversity Set, profiling panel (AID 1174); conditions: higher = more signal, called active from +8 up or from −8 down;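 also: MM1S multiple myeloma cell line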
[4] = target: Dihydroorotate dehydrogenase (quinone), mitochondrial (Plasmodium falciparum (isolate 3D7)) (UniProt Q08210); experiment: inhibition of P. falciparum DHODH – biochemical, C-terminal His tag, absorbance 600 nm, primary screen (AID 1175); conditions: PfDHODH enzyme, DCIP absorbance 600 nm; higher = more signal, called active from +8 up or from −8 down;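 also: recombinant parasite enzyme with a five histidine tag at its C terminus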
Sequence of Dihydroorotate dehydrogenase (quinone), mitochondrial (Plasmodium falciparum (isolate 3D7)) (Q08210 whole entry, looked up): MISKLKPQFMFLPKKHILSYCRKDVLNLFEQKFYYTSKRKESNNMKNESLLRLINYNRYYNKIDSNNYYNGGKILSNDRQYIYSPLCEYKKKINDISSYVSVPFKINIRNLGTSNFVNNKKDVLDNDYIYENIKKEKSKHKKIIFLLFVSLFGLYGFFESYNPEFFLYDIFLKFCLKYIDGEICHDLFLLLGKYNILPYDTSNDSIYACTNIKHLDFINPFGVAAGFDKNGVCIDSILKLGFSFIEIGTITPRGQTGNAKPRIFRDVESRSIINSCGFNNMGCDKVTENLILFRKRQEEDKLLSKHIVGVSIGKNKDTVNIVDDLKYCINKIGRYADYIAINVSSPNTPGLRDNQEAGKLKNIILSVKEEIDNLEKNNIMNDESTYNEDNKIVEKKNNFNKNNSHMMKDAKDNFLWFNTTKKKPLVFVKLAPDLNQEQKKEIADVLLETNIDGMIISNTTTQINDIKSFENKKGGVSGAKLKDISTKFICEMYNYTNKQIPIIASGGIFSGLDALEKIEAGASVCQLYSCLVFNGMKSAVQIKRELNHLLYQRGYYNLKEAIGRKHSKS

[5] = inhibition of PAO1 biofilm formation – strain PAO1, LB-PBS medium, absorbance 600 nm, primary screen (AID 1176); conditions: P. aeruginosa PAO1 growth/biofilm, A600, 12 h; higher = more signal
[6] = growth modulation of vineyard yeast isolate – strain RM11-1a, OD600, basal, 24 h, primary screen (AID 1177);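 also: cultures grown under basal conditions with no added stressor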; conditions: S. cerevisiae RM11-1a growth, OD600, 24 h; higher = more signal, called active from +8 up or from −8 down
[7] = growth of efflux-deficient E. coli DRC39 – strain DRC39, OD650, 24 h, E. coli filamentation inducers, primary screen (AID 1178);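 also: growth measured as culture turbidity by optical density at 650 nm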; conditions: E. coli DRC39 acrAB, higher = more signal, called active from +8 up or from −8 down
[8] = growth of efflux-deficient E. coli DRC39 – strain DRC39, OD650, 48 h, E. coli filamentation inducers, primary screen (AID 1179);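 also: screen aims at cell division blockers that make cells filament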; conditions: E. coli DRC39 delta-acrAB growth, higher = more signal, called active from +8 up or from −8 down
[9] = viability profiling in RPMI8226 myeloma cells – cell-based, resazurin fluorescence, basal, 24 h, PK04 Diversity Set, profiling panel (AID 1180); conditions: higher = more signal;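 also: RPMI8826 multiple myeloma cell line at 5000 cells per well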
[10] = target: E3 ubiquitin-protein ligase XIAP (Homo sapiens) (UniProt P98170); experiment: small molecules binding XIAP protein – biophysical, small-molecule microarray, fluorescence 635 nm, primary screen (AID 1181); conditions: higher = more signal;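 also: score merges 667 nm emission and signal to noise over triplicate slides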
Sequence of E3 ubiquitin-protein ligase XIAP (Homo sapiens) (P98170 whole entry, looked up, the tested form may be a part): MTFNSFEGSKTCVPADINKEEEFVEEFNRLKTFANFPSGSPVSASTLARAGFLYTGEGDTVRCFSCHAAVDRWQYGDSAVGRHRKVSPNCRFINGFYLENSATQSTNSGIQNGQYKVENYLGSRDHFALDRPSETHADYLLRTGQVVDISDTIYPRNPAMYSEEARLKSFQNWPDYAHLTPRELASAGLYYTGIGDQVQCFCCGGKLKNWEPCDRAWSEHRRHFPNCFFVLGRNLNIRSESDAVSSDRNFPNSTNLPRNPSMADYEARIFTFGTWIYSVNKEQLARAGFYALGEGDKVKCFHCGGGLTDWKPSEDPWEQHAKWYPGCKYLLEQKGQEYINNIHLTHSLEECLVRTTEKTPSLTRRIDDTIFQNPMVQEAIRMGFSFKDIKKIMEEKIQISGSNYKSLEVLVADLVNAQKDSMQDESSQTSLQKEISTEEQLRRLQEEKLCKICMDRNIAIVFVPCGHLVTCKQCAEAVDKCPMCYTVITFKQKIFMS

[11] = system: XIP peptide (Xip251-270) binding; experiment: XIP fragment 251-270 binding compounds – biochemical, small-molecule microarray, fluorescence 635/667 nm, 0.1 µg/mL protein, primary screen (AID 1182); conditions: fluorescent protein binding, 635 nm, higher = more signal, called active from +8 up or from −8 down
XIP peptide (Xip251-270) = experiment: compounds binding XIP fragment 251-270 – biochemical, small-molecule microarray, fluorescence 635/667 nm, 0.5 µg/mL protein, primary screen (AID 1183); conditions: fluorescence 635 nm, higher = more signal
[12] = blood-stage malaria parasite viability loss – strain 3D7, DAPI fluorescence, 100 nL, primary screen (AID 1184);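 also: parasites grown inside human red blood cells in medium with human serum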; conditions: P. falciparum 3D7 growth, 3 d, higher = more signal
[13] = target: Homeobox protein Hox-A13 (Mus musculus) (UniProt Q62424); experiment: disruptors of Hoxa13 oligonucleotide interaction – biochemical, fluorescence polarization, labeled oligonucleotide, primary screen (AID 1185); conditions: Hoxa13:DNA binding, 15 min, higher = more signal, called active from +8 up or from −8 down
Sequence of Homeobox protein Hox-A13 (Mus musculus) (Q62424 whole entry, looked up): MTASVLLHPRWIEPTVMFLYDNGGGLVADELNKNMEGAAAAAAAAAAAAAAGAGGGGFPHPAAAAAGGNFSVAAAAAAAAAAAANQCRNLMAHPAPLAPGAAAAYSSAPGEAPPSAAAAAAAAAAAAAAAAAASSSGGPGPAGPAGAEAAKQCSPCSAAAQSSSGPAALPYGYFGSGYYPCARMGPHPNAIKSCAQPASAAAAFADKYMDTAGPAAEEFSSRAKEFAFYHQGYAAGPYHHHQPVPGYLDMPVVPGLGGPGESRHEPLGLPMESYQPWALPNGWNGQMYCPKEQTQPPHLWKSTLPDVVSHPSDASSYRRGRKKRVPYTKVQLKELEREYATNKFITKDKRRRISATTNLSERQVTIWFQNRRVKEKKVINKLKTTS

[14] = blockers of DNA damage checkpoint Chk1 activation – imaging, HeLa, hydroxyurea, phospho-Chk1 antibody, percent positive cells, primary screen (AID 1186); conditions: hydroxyurea-induced phospho-Chk1 immunofluorescence imaging, higher = more signal
[15] = blockers of DNA damage checkpoint Chk1 activation – imaging, HeLa, hydroxyurea, phospho-Chk1 nuclear intensity, primary screen (AID 1187); conditions: hydroxyurea-induced phospho-Chk1 immunofluorescence imaging, higher = more signal

Row | Structure (SMILES) | z-score [1] | z-score [2] | z-score [3] | composite z-score [4] | z-score [5] | z-score [6] | z-score [7] | z-score [8] | z-score [9] | composite z-score [10] | composite z-score [11] | composite z-score (XIP peptide (Xip251-270)) | z-score [12] | z-score [13] | z-score [14] | z-score [15]
1 | Cc1ccc(S[C@]2(C(=O)NCC(F)(F)F)CC(=O)N(Cc3ccccc3)[C@@H]2c2ccc(CO)cc2)cc1 | -0.991 | -0.185 (inactive) | 0.546 (inactive) | -0.309 (inactive) | -0.131 (inactive) | -0.629 (inactive) | 0.163 (inactive) | -0.0965 (inactive) | 0.342 | 0.4 | 1.02 (inactive) | 0.5 | -1.57 | -3.77 (inactive) | -0.336 (inactive) | -0.603 (inactive)
2 | COc1ccc([Si](C)(C)[C@@H]2[C@@H](CCO)O[C@]3(C(=O)N(Cc4cccc(N5C(=O)c6cccc7cccc5c67)c4)c4ccccc43)[C@H]2C)cc1 | -1.83 | 1.34 (inactive) | -2.77 (inactive) | 0.518 (inactive) | 1.53 (inactive) | 5.01 (inactive) | 1.55 (inactive) | 0.97 (inactive) | -3.49 | -0.0351 | 0.875 (inactive) | 0.635 | -2.52 | -1.52 (inactive) | -0.758 (inactive) | 0.0003 (inactive)
3 | COc1cc(CO)cc(I)c1O[C@H]1C=C(C(=O)NCCO)C[C@@H](N(CC2CCCCC2)C(=O)c2ccc(C(F)(F)F)cc2)[C@@H]1O | 0.445 | -1.02 (inactive) | -0.327 (inactive) | 0.345 (inactive) | 0.425 (inactive) | 0.183 (inactive) | 0.342 (inactive) | 0.212 (inactive) | 0.508 | 0.0859 | -0.175 (inactive) | 0.516 | 1.09 | -6.43 (inactive) | -0.409 (inactive) | -0.884 (inactive)
4 | CC(C)(C)N1CC=CC23O[C@@H]4C=CCOC(=O)[C@@H]4[C@H]2C(=O)N(CCCO)[C@@H]3C1=O (some centres undefined) | -0.922 | 0.114 (inactive) | -1.27 (inactive) | -0.257 (inactive) | -0.317 (inactive) | 0.297 (inactive) | -1.04 (inactive) | -0.955 (inactive) | -0.808 | 0.55 | -0.466 (inactive) | -0.825 | -1.87 | -3.12 (inactive) | -0.263 (inactive) | -0.327 (inactive)
5 | CC(=O)n1cc(C(O)C2C=CC3C(=O)N(c4ccccc4)C(=O)C3N2Nc2ccccc2)c2ccccc21 (centres undefined) | -1.51 | -3.18 (inactive) | -2.12 (inactive) | 0.342 (inactive) | 0.807 (inactive) | 0.127 (inactive) | -0.0484 (inactive) | -0.602 (inactive) | -1.76 | 0.0297 | 0.853 (inactive) | -0.515 | -0.4 | -3.42 (inactive) | 0.863 (inactive) | 0.355 (inactive)
6 | COc1ccccc1CN1C(=O)c2ccccc2[C@@H](C(=O)NC(C)C)[C@@H]1c1ccc(CO)cc1 | 1.1 | -0.186 (inactive) | 1.1 (inactive) | -0.469 (inactive) | -0.963 (inactive) | -0.108 (inactive) | 0.686 (inactive) | 0.0549 (inactive) | 1.17 | 0.0251 | 0.0282 (inactive) | 0.905 | -0.425 | -1.9 (inactive) | 0.19 (inactive) | 0.686 (inactive)
7 | C=CCOC(=O)[C@H]1[C@@H]2C(=O)O[C@@H](c3ccccc3)[C@@H](c3ccccc3)N2[C@@H](c2ccc(OCCOC(=O)[C@H]3C[C@H]4C(=O)N[C@@H](CCCC[N+](C)(C)C)C(=O)N4[C@H]3c3cccc(OCCO)c3)cc2)[C@]12C(=O)Nc1ccc(I)cc12 | -0.346 | 1.44 (inactive) | -0.0145 (inactive) | -2.44 (inactive) | 4.03 (inactive) | 2.44 (inactive) | 0.186 (inactive) | 0.57 (inactive) | 0.208 | -0.0373 | 0.261 (inactive) | 0.617 | -1.87 | 1.47 (inactive) | -0.714 (inactive) | -0.783 (inactive)
8 | [N-]=[N+]=NCc1ccccc1C[C@@]1(C(N)=O)N=C(c2ccc(OCCCO)cc2)O[C@@H]1c1ccccc1CN=[N+]=[N-] | 0.717 | -1.43 (inactive) | -0.833 (inactive) | -11.6 (active) | 0.261 (inactive) | 0.835 (inactive) | 0.178 (inactive) | 0.041 (inactive) | 0.0178 | 0.0049 | 0.145 (inactive) | 0.0228 | -1.91 | -1.91 (inactive) | -0.228 (inactive) | -0.347 (inactive)
9 | C=C(COC)/C(=C/C[C@@H](OC(=O)c1ccncc1)c1ccc(OCCO)cc1)c1cnc2ccccc2c1 | 0.564 | -1.17 (inactive) | 0.354 (inactive) | -6.09 (inactive) | -0.0221 (inactive) | -0.0819 (inactive) | 0.595 (inactive) | 0.436 (inactive) | 0.621 | 0.0566 | 0.39 (inactive) | 0.595 | -2.93 | -5.37 (inactive) | -0.0998 (inactive) | 0.349 (inactive)
